USP1 inh: Inhibitors of USP1/UAF1: Primary Screen; Potency, µM (doses to about 57.1 µM), inactives show at the top dose activity change, negative = inhibition, actives largely listed as inhibitors; 390,000 tested, 0.23% active; recombinant USP1/UAF1, Ub-Rhodamine cleavage fluorescence; active means well fitted inhibition curve with a large enough effect; inconclusive means small, poorly fitted or top-dose-only effect; inactive means no such curve, though single readings can be large or run the other way; further: potency means the concentration at half of the fitted maximal effect; nearly all actives have a fitted effect of over 60% in size
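Step one: compound is pinned into 1nM USP1/UAF1 in HEPES pH 7.8 buffer with TCEP. Step two: 15 min room-temperature incubation. Step three: Ub-Rho (150nM final) starts cleavage, tracked by fluorescence over six one-minute reads.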
KCNH2 WT inh: qHTS for Inhibitors of KCHN2 3.1: Wildtype qHTS. Voltage-gated inwardly rectifying potassium channel KCNH2 (Homo sapiens), Q12809. U2OS, BacMam KCNH2, thallium flux FluxOr; hits give low values. activity change, % at 1.84 µM. 340,000 tested, 0.37% active. AID 720551, 2013;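 active means maximum activity change below -70%; inconclusive means maximum activity change between -70% and -50%; inactive means maximum activity change above -50%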
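U2OS cells were transduced with wild-type KCNH2 virus (2.03 x 10^8 / mL) for 4 h at room temperature, then cultured overnight at 37 C. Thallium flux was read with FluxOr dye. Rate constants were normalized to DMSO controls.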
KCNH2 3.1 inh: qHTS for Inhibitors of KCHN2 3.1: Mutant qHTS. Potassium voltage-gated channel subfamily H member 2, brain isoform KCNH2 3.1 (human). U2OS KCNH2 3.1, thallium flux FluxOr; hits give low values. activity change, % (tested at about 1.8 µM). 340,000 tested, 0.95% active. AID 720553, 2013;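 active means maximum activity change below -70%; inconclusive means maximum activity change from -70% to -50%; inactive means maximum activity change above -50%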;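 further: thallium influx rate constant from kinetic fluorescence after stimulation buffer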
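U2OS cells transduced with KCNH2 3.1 mutant virus (1.77 x 10^8 /mL, 4 h), plated overnight at 37 C, loaded 45 min with FluxOr dye plus Red40 quencher. Thallium flux rate constant from kinetic reads after stimulation buffer, normalised to controls.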
Coupling enz: qHTS Assay for Inhibitors of Fructose-1,6-bisphosphate Aldolase from Giardia Lamblia: Coupling assay counterscreen. coupling enzyme system counterscreen, AmpLite Red fluorescence. activity change, negative = inhibition, % at 58.2 µM, hits read low. 290,000 tested, 0.67% active. AID 2472, 2010; in the data active means activity change below about -30%
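Counterscreen of the coupled detection system alone, without aldolase: glyceraldehyde-3-phosphate coupling enzymes plus AmpLite Red readout. Compounds at 57.5 uM final, 10 min RT preincubation, 20 min RT reaction, fluorescence 525/598 nm.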
Giardia killer: Small Molecules that selectively kill Giardia lamblia: qHTS | Giardia lamblia trophozoite viability | activity change, % at 7.66 µM, hits read low | 340,000 tested, 0.15% active; in the data active means activity change below about -80%; inconclusive means between about -30% and that limit;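 further: parasites exposed to compound for two days anaerobically before the ATP read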
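Trophozoites 100 cells/well + cpd; 48 hrs, 37 deg C, anaerobic. ATPLite 1-Step added, 15-30 min RT, luminescence read (ATP-based viability).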
* = called active by the depositor; ? = inconclusive; · = not tested or not shown. Most compounds without a hit are left out; they make up all but 1.7% or so of the library. On the % scale 0 is the no-effect control and ±100 the full control effect.

SMILES	USP1 inh	KCNH2 WT inh	KCNH2 3.1 inh	Coupling enz	Giardia killer
N=c1n(CCN2CCCC2)c2ccccc2n1CC(O)c1ccco1 (configuration not stated)	-20%	22	-18	-1	-13
COc1ccc(C(OCC(O)CNC(C)c2ccccc2)c2ccc(OC)cc2)cc1 (configuration not stated)	-6%	-14	-76*	0	10
CC(=O)Nc1sc(N/N=C/c2ccccc2)nc1-c1ccc(C)cc1	7%	1	-7	-3	-13
Cc1cccc(N2CCN(C(=S)Nc3ccc4nc(N5CCN(C)CC5)cc(C)c4c3)CC2)c1C	-13%	-2	?	3	-82*
CC(=O)Nc1ccc(NS(=O)(=O)c2ccc(C)cc2)cc1[N+](=O)[O-]	-19%	11	-5	2	14
COc1ccc(C(=O)Nc2nc3ccc4nc(C)sc4c3s2)cc1	-9%	12	-94*	5	-8
C=CCOc1c(Cl)cc(CNc2ccc(C)c(Cl)c2)cc1OC	·	·	·	-1	·
COc1ccc(OCC(=O)Nc2ccc(C(=O)OCc3cc(=O)n4nc(C)sc4n3)cc2)cc1	-15%	·	·	·	·
COc1ccc(CN2C=C3C(=O)C(C)(OC(=O)C4CCCC4)C(=O)C=C3C=C2c2ccsc2)cc1 (configuration not stated)	-16%	37	11	-4	?
O=S(=O)(Nc1cc(F)ccc1F)c1ccc2[nH]c3c(c2c1)CCCCC3	-16%	·	·	·	·
CC(C)NC(=O)C12CC3CC(C1)CC(C(=O)NC(C)C)(C3)C2	-7%	16	-88*	-2	-2
COc1cccc2c1C(=O)c1c(O)c3c(c(O)c1C2=O)CC(O)(C(C)=O)CC3OC1CC(O)C(O)C(C)O1 (configuration not stated)	25µM*	11	-12	·	-26
CCN(CC)C(=O)Cn1c(C)c(/C=C/c2cc[n+](C)cc2)c2ccccc21	25µM*	4	2	0	7
CC(=O)c1ccc(OC2C=CC(c3ccc(Cl)cc3)OC2CO)cc1 (configuration not stated)	·	·	·	2	·
O=C(c1ccc([N+](=O)[O-])o1)N1CCN(c2nc3ccc(F)cc3s2)CC1	-21%	8	?	·	-89*
COC(C[C@@H](O)C[C@@H](O)[C@@H](C)OCc1ccccc1)OC	-14%	5	-222*	·	1
CCOC(=O)c1ccc(NC(=O)CCn2c(=O)c3cccn3c3ccccc32)cc1	-2%	·	·	·	·
CCC(=O)c1ccc(OCC(O)CN2CCOCC2)cc1 (configuration not stated)	-14%	15	3	-6	12
COc1ccc(CCNC(=O)CSc2ccsc2[N+](=O)[O-])cc1OC	-13%	3	-1	-1	-89*
Cc1ccc(NC(=O)CSc2nccn2Cc2ccco2)cc1Cl	-8%	·	·	·	·
CCCCNC(=O)CSc1nc2ccc(N3CCOCC3)cc2c(=O)n1CCc1ccccc1	-11%	-3	4	-37*	1
CCOc1cc(N2CCOCC2)c(OCC)cc1NC(=O)COC(=O)[C@@H]1CCCN1S(=O)(=O)c1ccccc1F	-21%	-12	-3	-31*	-2
CC(C)(C)NC(=O)NC(=O)CN1CCc2ccccc21	-8%	1	3	-39*	19
CC[n+]1c(/C=C/C=C/N(C(C)=O)c2ccccc2)sc2ccccc21	32µM*	-7	1	-6	-6
CCOc1ccc(CCNC(=O)Cn2nc(-c3ccc(C)cc3)ccc2=O)cc1OCC	20%	·	·	·	·
CC(C)[C@@H](C(=O)NC1CCN(Cc2ccccc2)CC1)N1C(=O)N2CCc3c([nH]c4ccccc34)[C@@]2(C)C1=O	19%	?	-87*	0	-10
CN(C)C1=NC[C@H](Cc2ccccc2)N1CCCCc1ccccc1	-28%	20	-92*	·	-16

Bioassay records: PubChem BioAssay, National Center for Advancing Translational Sciences (NCATS)
